Source: PubChem BioAssay AID1845225 (National Center for Advancing Translational Sciences (NCATS), 2023)
Results filed as inconclusive are left out. Calls follow the shape of the dose curve; as a rule, active = well fitted curve in the direction sought with a large enough effect; inconclusive = small, poorly fitted or top-dose-only effect, or effect the other way, or another doubt; inactive = no such curve, though single readings can be large or run the other way.

Experiment: Confirmatory redox qHTS assay for identification of artifact compounds.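 Also: 0% = DMSO and 100% = DA3003 at 10 µM.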
Conditions: Amplex Red/HRP redox cycling with DTT, fluorescence; series mostly up to 39 µM; redox activity vs DA3003: at the top concentration
In short: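 Amplex Red (25 uM final) and HRP (250 mU/mL final) in HBSS, compound 15 min, then 250 uM DTT final 30 min, room temperature, dark; fluorescence 525/598 nm, normalized to DMSO and 10 uM DA3003, Hill fitted.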

Redox activity vs DA3003, inactive:
COc1ccc(C(=O)O)cc1Nc1nc2ccc(C)cc2n2cnnc12 -0.298%
Oc1ccc(CNc2cccc(F)c2F)c2cccnc12 6.02%
CC(C)C[C@H](NC(=O)[C@@H](Cc1c[nH]c2ccccc12)NC(=O)[C@H](Cc1ccc(O)cc1)NC(=O)[C@H](CO)NC(=O)[C@H](Cc1c[nH]c2ccccc12)NC(=O)[C@H](Cc1cnc[nH]1)NC(=O)[C@@H]1CCC(=O)N1)C(=O)N[C@@H](CCCN=C(N)N)C(=O)N1CCC[C@@H]1C(=O)NCC(N)=O 9.85%
CC1CCCCN1CCCNC(=O)Cn1ncc2c3ccccc3n(Cc3ccccc3)c2c1=O (stereo not given) 7.73%
O=C1C2C3CCCC3=C3CCCC3C2C(=O)N1c1ccc(Cl)cc1 (stereo not given) 1.34%
O=S(=O)(c1ccc(Cl)cc1)N1CCC(c2ccncc2)CC1 -0.214%
Nc1ccc(F)cc1F -1.05%
O=C(CCC(=O)N1CCSc2ccccc21)Nc1ccc(Cl)cc1 1.2%
O=C(CSc1nnc2scc(-c3ccc(Cl)cc3)n12)Nc1cccc(C(F)(F)F)c1 -0.385%
COc1ccc(NC(=O)N2CCc3c(sc4c3CCCC4)C2c2ccccc2OC)cc1 (stereo not given) 0.514%
COc1ccc(-c2cc(=O)c3ccccc3o2)cc1 0.478%
CC(C)Oc1ccc(CNC(=O)Cc2ccc(NC(=O)N3CCSc4ncccc43)cc2)cc1 1.51%
CCOc1ccc(CNC(=O)CN2C(=O)CSc3c2c(C)nn3-c2ccccc2)cc1 1.23%
COc1cccc(CNC(=O)C2Cc3cc(S(=O)(=O)N4CCCCCC4)ccc3N2C(C)=O)c1 (stereo not given) 3.65%
O=C(NC1CCCCCC1)c1ccc(CS(=O)c2ccc(Br)cc2)o1 (stereo not given) 9.24%
COc1cc2c(NC3CCN(C)CC3)nc(N3CCN(C)CC3)nc2cc1OCCCN(C)C 13.1%
CCOc1ccc(C(=O)c2cn(CC(=O)Nc3cc(OC)ccc3OC)c3cc(OC)c(OC)cc3c2=O)cc1 7.18%
O=C(NCCC1=CCCCC1)c1ccc2c(c1)N(Cc1cccc(Cl)c1)C(=O)c1ccccc1S2=O (stereo not given) 0.652%
COC(=O)c1c(OCc2ccccn2)cc(=O)n2c1CCN(C(=O)c1n[nH]c3c1CCCC3)CC2 2.12%
CC(=NCc1ccccc1)c1ccccc1O 15.3%
O=C(Nc1nnc(-c2ccccc2)s1)c1ccc(S(=O)(=O)N2CCCC2)cc1 -0.334%
COc1cc2c(NC3CCN(C)CC3)nc(N3CCCN(C)CC3)nc2cc1OCCCN(C)C 12.6%
CC(C)c1nn2c(=O)cc(COC(=O)c3cccc(NC(=O)COc4ccc(F)cc4)c3)nc2s1 -1.08%
CCOC(=O)c1c(C)[nH]c(CCC(=O)NCCCN2CCN(c3ccc(F)cc3)CC2)c1C 9.99%
COc1ccc(NC(=O)Nc2cccc(-c3noc(C)n3)c2)cc1 -0.638%
COc1ccc(NC(=O)C(Cc2ccccc2)n2cccc2)c(OC)c1 (stereo not given) -0.936%
COc1ccc(C2C(C(=O)Nc3ccccc3)=C(C)Nc3c(C(=O)Nc4ccccc4)cnn32)cc1 (stereo not given) 2.35%
CC(C)=CCC/C(C)=C/C=O 7.02% [at 78.4 µM]
CCOC(=O)c1ccccc1NC(=O)Cn1c(=O)n(-c2cccc(C)c2)c(=O)c2c1c1cc(C)ccc1n2C 0.665%
Cc1nc(-c2ccccc2C(C)C)nc(NCc2ccc(-c3cccnc3)cc2)c1C 1.34%
CCCCCC(O)/C=C/C=C\CCCCCCCC(=O)O (stereo not given) -1.07% [at 0.303 µM]
CCOC(=O)C(=O)NCC(c1cccnc1)N1CCN(c2ccccc2)CC1 (stereo not given) 5.49%
O=C(Nc1cc2c(cc1C(=O)c1ccccc1Cl)OCCO2)c1ccc(Br)cc1 -0.336%
O=C(CN1C(=O)CCn2nc(-c3ccccc3)cc21)NCc1ccc(F)cc1 1.3%
CNC(=O)c1ccc(Nc2nnc(-c3ccc(C)c(S(=O)(=O)N4CCOCC4)c3)c3ccccc23)cc1 5.76%
Cc1ccc(C)c(NC(=O)CC2NCCNC2=O)c1 (stereo not given) -0.0323%
COc1ccccc1NC(=O)CSc1nnc(NC(=O)NC2CCCCC2)s1 0.127%
COc1cc2c(NC3CCN(C)CC3)nc(N3CCN(C)CC3)nc2cc1OCCOCCN(C)C 10.7%
CN1C(C(=O)Nc2ccc(F)cc2F)=CC(c2cccs2)=NS1(=O)=O 0.262%
CC(=O)N1CCC(C(=O)Nc2nnc(C(C)C)s2)CC1 -0.394%
